Records with an inconclusive call do not appear. Calls of active or inactive are those of the source. Unless noted, the call rests on the fitted dose curve; in most records, active means well fitted curve in the direction sought with a large enough effect in the repeat runs; inconclusive means weak or mixed curves; inactive means no such curve, though single readings can be large; an effect the other way counts as inactive or inconclusive.
What was measured:
[1] = qHTS assay for small molecule agonists of the p53 signaling pathway (AID 651631; calls by dose curve; further: nearly all actives have a fitted effect of over 15% in size; further: potency means the concentration at half of the fitted maximal effect)
Outline: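 HCT-116 cells carrying a stable p53 response element–beta-lactamase reporter were plated, rested 5 h at 37 °C, then exposed to compound in DMSO for 16 h at 37 °C; reporter activity was read as FRET substrate fluorescence after 2 h at room temperature.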

[2] = qHTS assay for small molecules that induce genotoxicity in human embryonic kidney cells expressing luciferase-tagged ATAD5 (AID 651632); further: nearly all actives have a fitted effect of over 15% in size
Outline: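 A rise in luciferase signal from ATAD5-tagged HEK293T cells marks genetic stress. Cells were exposed to compounds for 16 hr at 37C, 5% CO2, then luciferase was quantified after a 30 min room-temperature incubation with Amplite.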

[3] = qHTS assay for small molecule agonists of the p53 signaling pathway - cell viability (AID 651633; calls by dose curve; further: series mostly up to about 83 µM; nearly all actives have a fitted effect of over 30% in size)
Outline: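 p53RE-bla cells were treated with compound for 16 hours at 37 C. Cytotoxicity was then measured as CellTiter-Glo luminescence after 30 min at room temperature.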

[4] = qHTS assay for small molecules that induce genotoxicity in human embryonic kidney cells expressing luciferase-tagged ATAD5 - cell viability (AID 651634; calls by dose curve; further: nearly all actives have a fitted effect of over 25% in size)
Outline: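 Cytotoxicity counter-readout: after 15.5 hr compound treatment at 37C, live-cell protease activity in ATAD5-luciferase HEK293T cells measured by CellTiter-Fluor fluorescence, 30 min development at 37C.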

[5] = qHTS assay for small molecule disruptors of the mitochondrial membrane potential - cell viability (AID 720634; calls by dose curve;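 further: human HepG2 liver cancer cells; series mostly up to about 83 µM; nearly all actives have a fitted effect of over 20% in size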)
Outline: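 Cytotoxicity was quantified from ATP content by CellTiter-Glo luminescence in the same wells as the MMP dye read-out. HepG2 (2,000 cells/well) were plated overnight and exposed to compounds for 1 hr at 37 C.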

[6] = qHTS assay for small molecule disruptors of the mitochondrial membrane potential (AID 720635); further: potency means the concentration at half of the fitted maximal effect
Outline: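 HepG2 cells exposed to compound 1 hr at 37C, then Mito-MPS dye 30 min. Ratio read of aggregate (540/590 nm) versus monomer (490/535 nm) fluorescence.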

[7] = qHTS assay to test for compound auto fluorescence at 590 nm (red) in HepG2 cells (AID 720674)
Outline: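 HepG2 cells, 2,000 per well in MEM with 10% FBS, attached overnight at 37 C, then got 23 nL compound or DMSO. After 1 hr at 37 C, 5% CO2, red fluorescence was read at 540/590 nm against Rose Bengal sodium as reference.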

[8] = qHTS assay to test for compound auto fluorescence at 535 nm (green) in HepG2 cells (AID 720675)
[9] = qHTS assay to test for compound auto fluorescence at 460 nm (blue) in HEK293 cells (AID 720678)
Outline: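 HEK293, 2,000 cells/well, 10% dialyzed FBS; attach 4-5 hr 37C; pin compound or DMSO; o/n 37C/5% CO2; fluorescence 405/460 nm; triamterene-equivalent units.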

[10] = qHTS assay to test for compound auto fluorescence at 460 nm (blue) in HEK293 cell free culture (AID 720681)
Outline: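 Compounds were added to cell-free DMEM with 10% FBS and fluorescence read directly. The blue channel used 405 nm excitation and 460 nm emission, with triamterene as the reference fluorophore.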

[11] = qHTS assay to test for compound auto fluorescence at 535 nm (green) in HEK293 cell free culture (AID 720682)
Outline: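 Read-out: 485/535 nm fluorescence intensity, calibrated against fluorescein. Medium only (DMEM + 10% FBS, no cells); test compound or DMSO vehicle added by pintool before plate reading.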

[12] = qHTS assay to test for compound auto fluorescence at 590 nm (red) in HEK293 cell free culture (AID 720683)
Outline: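 Cell-free wells of DMEM with 10% FBS received compound, and intrinsic fluorescence was read at excitation/emission 540/590 nm. Values expressed as equivalence to Rose Bengal sodium.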

[13] = qHTS assay to test for compound auto fluorescence at 590 nm (red) in HepG2 cell free culture (AID 720684)
Outline: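 Rose Bengal sodium served as the reference for red signal. Test compounds were dispensed into serum-containing MEM (10% FBS) without cells, and plates were read at 540/590 nm.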

[14] = qHTS assay to test for compound auto fluorescence at 460 nm (blue) in HepG2 cell free culture (AID 720685)
Outline: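 Cell-free plates of MEM plus 10% FBS received 23 nL compound or DMSO vehicle; blue-channel (405/460 nm) intensity scored against triamterene as reference fluorophore.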

[15] = qHTS assay to test for compound auto fluorescence at 535 nm (green) in HepG2 cell free culture (AID 720686)
[16] = qHTS assay to test for compound auto fluorescence at 460 nm (blue) in HepG2 cells (AID 720687)
Outline: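 HepG2 cells in MEM with 10% FBS, attached overnight at 37 C, were exposed to compound or DMSO for 1 hr at 37 C, 5% CO2. Blue fluorescence was read at 405/460 nm, with triamterene as reference fluorophore.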

[17] = target: Glucocorticoid receptor (Homo sapiens) (UniProt P04150); assay: qHTS assay to identify small molecule agonists of the glucocorticoid receptor (GR) signaling pathway (AID 720691; active means well fitted activation curve with a large enough effect in the signal ratio in the repeat runs, not every such curve was filed as active; the % refers to the signal ratio)
Sequence of Glucocorticoid receptor (Homo sapiens) (P04150 whole entry, looked up): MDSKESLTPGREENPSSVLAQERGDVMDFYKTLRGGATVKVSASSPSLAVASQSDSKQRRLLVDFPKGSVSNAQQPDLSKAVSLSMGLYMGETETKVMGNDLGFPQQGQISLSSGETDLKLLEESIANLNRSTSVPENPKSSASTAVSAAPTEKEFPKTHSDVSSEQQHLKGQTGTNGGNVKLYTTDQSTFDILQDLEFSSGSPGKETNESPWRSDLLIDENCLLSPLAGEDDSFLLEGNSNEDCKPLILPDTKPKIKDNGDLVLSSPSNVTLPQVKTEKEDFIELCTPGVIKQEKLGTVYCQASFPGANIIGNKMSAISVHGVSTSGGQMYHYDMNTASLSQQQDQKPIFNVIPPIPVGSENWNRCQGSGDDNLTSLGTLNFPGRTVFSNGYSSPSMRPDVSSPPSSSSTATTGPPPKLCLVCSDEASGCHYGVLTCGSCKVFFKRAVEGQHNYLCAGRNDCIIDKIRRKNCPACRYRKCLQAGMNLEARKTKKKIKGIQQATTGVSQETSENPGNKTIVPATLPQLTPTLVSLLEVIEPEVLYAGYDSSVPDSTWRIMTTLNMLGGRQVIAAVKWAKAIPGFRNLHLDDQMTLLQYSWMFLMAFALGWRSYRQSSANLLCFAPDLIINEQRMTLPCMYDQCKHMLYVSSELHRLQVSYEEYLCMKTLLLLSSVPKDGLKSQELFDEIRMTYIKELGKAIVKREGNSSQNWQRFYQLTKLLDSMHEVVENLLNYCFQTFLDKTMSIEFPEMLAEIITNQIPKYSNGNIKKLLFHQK
Outline: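 Agonist-mode qHTS in HeLa cells stably expressing a glucocorticoid-response-element beta-lactamase reporter. Fluorescence intensity read with FRET substrate (2 h, room temperature) after 18 h compound treatment at 37 C.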

[18] = target: Glucocorticoid receptor (Homo sapiens) (UniProt P04150); assay: qHTS assay to identify small molecule antagonists of the glucocorticoid receptor (GR) signaling pathway (AID 720692; active means well fitted inhibition curve with a large enough effect in the signal ratio in the repeat runs, not every such curve was filed as active; the % refers to the signal ratio)
Outline: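 Inhibition of dexamethasone-driven (5 nM final) beta-lactamase expression was measured in GRE-reporter HeLa cells over 18 h at 37C. Fluorescence was read after 2 h with the B/G FRET substrate at room temperature.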

[19] = qHTS assay to test for compound auto fluorescence at 590 nm (red) in HEK293 cells (AID 720679)
Outline: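 Intensity at 540nm excitation and 590nm emission is reported as Rose Bengal sodium-equivalent autofluorescence. Measurements followed overnight exposure (37C, 5% CO2) of HEK293 cells, 2,000 per well, to 23 nL compound.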

[20] = qHTS assay to test for compound auto fluorescence at 535 nm (green) in HEK293 cells (AID 720680)
On the % scale 0 is the no-effect control and ±100 the full control effect.

CCCCCC=CCC=CCCCCCCCC(=O)OCC
inactive: Potency [1] | Potency [2] | Potency [3] | Potency [4] | Potency [5] | Potency [6] | outcome [7] | outcome [8] | Potency [9] | Potency [10] | outcome [11] | outcome [12] | outcome [13] | Potency [14] | outcome [15] | Potency [16] | Potency [17] | Potency [18]

CCC(C(=O)OCCN(CC)CC)c1ccccc1 (stereo unspecified)
inactive: Potency [1] | Potency [2] | Potency [3] | Potency [4] | Potency [5] | Potency [6] | outcome [7] | outcome [8] | Potency [9] | Potency [10] | outcome [11] | outcome [12] | outcome [13] | Potency [14] | outcome [15] | Potency [16] | Potency [17] | Potency [18]

CCCOC(=O)c1ccc(N)cc1
inactive: Potency [1] | Potency [2] | Potency [3] | Potency [4] | Potency [5] | Potency [6] | outcome [7] | Potency [9] | outcome [19] | outcome [20] | Potency [10] | outcome [11] | outcome [12] | outcome [13] | Potency [14] | outcome [15] | Potency [16] | Potency [17]

CCCOC(=O)c1ccc(C(=O)OCCC)nc1
inactive: Potency [1] | Potency [2] | Potency [3] | Potency [4] | Potency [5] | Potency [6] | outcome [7] | Potency [9] | outcome [19] | outcome [20] | Potency [10] | outcome [11] | outcome [12] | outcome [13] | Potency [14] | outcome [15] | Potency [17] | Potency [18]

O=C(/C=C/c1ccccc1)OCCCc1ccccc1
inactive: Potency [1] | Potency [2] | Potency [3] | Potency [4] | Potency [5] | Potency [6] | outcome [7] | outcome [8] | Potency [9] | outcome [20] | outcome [11] | outcome [12] | outcome [13] | Potency [14] | outcome [15] | Potency [16] | Potency [17]

N#C/C(=C1\SCC(c2ccccc2Cl)S1)n1ccnc1 (stereo unspecified)
inactive: Potency [1] | Potency [2] | Potency [3] | Potency [4] | Potency [5] | outcome [7] | outcome [8] | Potency [9] | outcome [19] | outcome [20] | Potency [10] | outcome [11] | outcome [12] | outcome [13] | Potency [14] | outcome [15] | Potency [16] | Potency [17]

CCCCCCCCCCCC[N+](C)(C)CCCS(=O)(=O)[O-]
inactive: Potency [1] | Potency [2] | Potency [3] | Potency [4] | Potency [5] | Potency [6] | outcome [7] | outcome [8] | Potency [9] | outcome [19] | outcome [20] | Potency [10] | outcome [11] | outcome [12] | outcome [13] | Potency [14] | outcome [15] | Potency [16] | Potency [17]

C/C=C(\C)C(=O)OCCC(C)CCC=C(C)C (stereo unspecified)
inactive: Potency [1] | Potency [2] | Potency [3] | Potency [4] | Potency [5] | Potency [6] | outcome [7] | outcome [8] | Potency [9] | outcome [19] | outcome [20] | Potency [10] | outcome [11] | outcome [12] | outcome [13] | Potency [14] | outcome [15] | Potency [16] | Potency [17] | Potency [18]

CCCCCCCC/C=C\CCCCCCCC(=O)OC
inactive: Potency [1] | Potency [2] | Potency [3] | Potency [4] | Potency [5] | Potency [6] | outcome [7] | outcome [8] | Potency [9] | outcome [19] | outcome [20] | Potency [10] | outcome [11] | outcome [13] | Potency [14] | outcome [15] | Potency [16] | Potency [17]

CCCCCCCCCCCCCCCCBr
inactive: Potency [1] | Potency [2] | Potency [3] | Potency [4] | Potency [5] | fluorescence, relative to Rose Bengal [7] 0.0532% [at 18.6 µM] | fluorescence, % of fluorescein control [8] 0.118% [at 18.6 µM] | fluorescence, % of triamterene [9] -0.0281% [at 18.6 µM] | fluorescence, % of fluorescent control [19] -0.108% [at 18.6 µM] | fluorescence, % of fluorescein [20] -0.0178% [at 18.6 µM] | fluorescence, % of fluorescent control [10] 0.102% [at 18.6 µM] | activity change [11] 0.0082% [at 18.6 µM] | fluorescence, % of fluorescent control [12] 0.0252% [at 18.6 µM] | fluorescence, % of Rose Bengal [13] 0.119% [at 18.6 µM] | fluorescence, % of fluorescent control [14] -0.0045% [at 18.6 µM] | fluorescence, % of fluorescein control [15] 0.0028% [at 18.6 µM] | fluorescence, % of fluorescent control [16] -0.0027% [at 18.6 µM]

CN1C(=O)CC(C)(c2ccccc2)C1=O (stereo unspecified)
inactive: Potency [1] | Potency [2] | Potency [3] | Potency [4] | Potency [5] | Potency [6] | outcome [7] | Potency [9] | outcome [19] | outcome [20] | Potency [10] | outcome [11] | outcome [12] | outcome [13] | Potency [14] | outcome [15] | Potency [17] | Potency [18]

CCC(=O)Oc1ccc(/C(CC)=C(\CC)c2ccc(OC(=O)CC)cc2)cc1
inactive: Potency [2] | Potency [3] | Potency [4] | Potency [5] | outcome [7] | Potency [9] | outcome [19] | Potency [10] | outcome [11] | outcome [12] | outcome [13] | Potency [14] | outcome [15] | Potency [16]
active: Potency [1] 15.4 µM | Potency [6] 8.63 µM

Fc1c(F)c(F)c(Br)c(F)c1F
inactive: Potency [1] | Potency [2] | Potency [3] | Potency [4] | Potency [5] | Potency [6] | outcome [7] | outcome [8] | Potency [9] | outcome [19] | outcome [20] | Potency [10] | outcome [11] | Potency [14] | outcome [15] | Potency [16]

Source: PubChem BioAssay (Tox21)
